# PubChem BioAssay (EPA / NIEHS)
# Activity calls are given as the source filed them. The calls were made as follows: active = hit-call score of the fitted dose curve at least 0.9, where 1 is the maximum; inactive = score below 0.9.
# Biological target: Transcription factor Sp1 (Homo sapiens) (UniProt P08047)
# Assay: ATG_Sp1_CIS: Attagene CIS-FACTORIAL HepG2 Assay for human Specificity Protein 1 (Sp1) (AID 2282961)
# Conditions: HepG2 Sp1 cis-reporter transcription, actives raise or lower the signal
# Procedure: ATG_CIS is a cell-based, multiplexed-readout assay that uses HepG2, a human liver cell line, with measurements taken at 24 hours after chemical dosing in a 24-well plate.ATG_Sp1_CIS is one of 52 assay component(s) measured or calculated from the ATG_CIS assay. It is designed to make measurements of mRNA induction, a form of inducible reporter, as detected with fluorescence intensity signals by Reverse transcription polymerase chain reaction (RT-PCR) and Capillary electrophoresis technology.Data from the assay component ATG_Sp1_CIS was analyzed into 1 assay endpoint. This assay endpoint, ATG_Sp1_CIS, was analyzed with bidirectional fitting relative to DMSO as the negative control and baseline of activity. Using a type of inducible reporter, measures of mRNA for gain or loss-of-signal activity can be used to understand the reporter gene at the transcription factor-level as they relate to the gene SP1. Furthermore, this assay endpoint can be referred to as a primary readout, because this assay has produced multiple assay endpoints where this one serves a reporter gene function. To generalize the intended target to other relatable targets, this assay endpoint is annotated to the dna binding intended target family, where the subfamily is zinc finger.
# Human liver HepG2 cells are transiently transfected with multiple reporter transcription units (MRTUs) in 6-well plates using FuGene 6 reagent (Roche; 3 ml FuGene/1 mg DNA). The MRTU constructs are regulated by a cis-regulating element (promoter). […] A major difference between the CIS and TRANS system is that in CIS activities of endogenous TFs are measured, whereas the TRANS assay evaluates changes in activities of exogenous, chimeric NR-Gal4 proteins. […] At the end of 24 hour incubation, total RNA was isolated using TriZol reagent (Invitrogen). The isolated RNA is then reverse-transcribed using oligo(dT) primer and Mo-MLV reverse transcriptase (Invitrogen) with DNAse I (Ambion) treatment for 30 min. The one-tenth of the produced cDNA was amplified by PCR using Taq DNA polymerase (Invitrogen) and two reporter sequence-specific primers. The PCR products were fluorescently labeled by primer extension with 6-arboxyfluorescein (6-FAM) 5'-labeled reporter sequence-specific primer (2 min at 95 C, 20 s at 68 C and 10 min at 72 C) and these products were digested with 5U of HpaI (New England Biolabs) for 2h at 37 C. The fragments were purified using Qiaquick PCR columns (Qiagen), analyzed on an ABI 3130xL genetic analyzer (Applied Biosystems) with peak positions identified by using a set of X-rhodamine (ROX)-labeled MapMarker1000 molecular weight standards (BioVentures). The raw capillary electrophoresis data was processed using Attagraph software (Attagene).
# Transcription factor Sp1 (Homo sapiens), sequence (P08047 whole entry, looked up): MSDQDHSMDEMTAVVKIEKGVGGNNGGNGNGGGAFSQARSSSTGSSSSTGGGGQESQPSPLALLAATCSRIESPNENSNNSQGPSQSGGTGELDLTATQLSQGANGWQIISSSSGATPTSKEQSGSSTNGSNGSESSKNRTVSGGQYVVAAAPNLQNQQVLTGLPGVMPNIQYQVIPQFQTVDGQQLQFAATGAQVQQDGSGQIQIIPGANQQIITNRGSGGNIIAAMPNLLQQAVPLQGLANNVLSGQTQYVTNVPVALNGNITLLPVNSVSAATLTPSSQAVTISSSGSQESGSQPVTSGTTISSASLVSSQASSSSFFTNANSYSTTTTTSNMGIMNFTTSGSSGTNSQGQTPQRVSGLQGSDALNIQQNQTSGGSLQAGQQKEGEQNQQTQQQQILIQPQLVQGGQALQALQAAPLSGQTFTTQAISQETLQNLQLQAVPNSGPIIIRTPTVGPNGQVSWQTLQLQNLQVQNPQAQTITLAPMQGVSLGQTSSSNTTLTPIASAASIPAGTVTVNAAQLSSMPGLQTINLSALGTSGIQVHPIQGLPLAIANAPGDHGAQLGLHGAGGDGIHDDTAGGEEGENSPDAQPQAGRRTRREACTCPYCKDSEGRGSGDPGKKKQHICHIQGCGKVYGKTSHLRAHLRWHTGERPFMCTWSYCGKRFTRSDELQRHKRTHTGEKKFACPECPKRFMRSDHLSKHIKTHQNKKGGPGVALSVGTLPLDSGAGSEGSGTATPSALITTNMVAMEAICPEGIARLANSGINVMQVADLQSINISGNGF
SMILES,outcome,AC50
C[C@@H]1CCN(C(=O)[C@H](CCCN=C(N)N)NS(=O)(=O)c2cccc3c2NC[C@H](C)C3)[C@@H](C(=O)O)C1,inactive,
COc1ccc(CCO)cc1,inactive,
CCCCCCOC(=O)C(C)C,inactive,
CS(=O)(=O)c1ccc(C2=C(c3ccccc3)C(=O)OC2)cc1,inactive,
Cc1ccc(S(=O)(=O)Oc2ccc(N=Nc3ccc(-c4ccc(N=Nc5c(O)ccc6cc(S(=O)(=O)O)cc(S(=O)(=O)O)c56)c(C)c4)cc3C)cc2)cc1,inactive,
CC1CC(O)CC(C)(C)C1 (stereo not given),inactive,
O=Cc1ccccc1S(=O)(=O)O,inactive,
OCc1cccc(Oc2ccccc2)c1,inactive,
COc1ccc(N)c([N+](=O)[O-])c1,inactive,
CC(C)(CO)[C@@H](O)C(=O)NCCC(=O)O,inactive,
C=CCOC(=O)CCCCCC,inactive,
O=[N+]([O-])c1cccc(Cl)c1,inactive,
C=C(C)C1CC=C(C)C(=O)C1 (stereo not given),inactive,
Brc1ccc(Br)c(Br)c1,inactive,
CC(CN=Cc1ccccc1O)N=Cc1ccccc1O (stereo not given),inactive,
CC=CC=CCOC(=O)C(C)C,inactive,
Nc1ccccc1[N+](=O)[O-],inactive,
CCCC[O][Al]([O]CCCC)[O]CCCC,inactive,
C=COCCOCCOC=C,inactive,
CC(C)(C)C1=CC(=O)C(C(C)(C)C)=CC1=O,inactive,

SMILES,outcome,AC50
COC(C)(C)CC(C)=O,inactive,
CCC(C)S (stereo not given),inactive,
Nc1ccc2cc(S(=O)(=O)O)cc(O)c2c1N=Nc1ccccc1C(F)(F)F,inactive,
CCCC(C)C(O)CC (stereo not given),inactive,
C=C(CC(=O)O)C(=O)O,inactive,
O=C(O)COCC(=O)O,inactive,
CC(C)(C)OC(=O)c1ccc(O)cc1,inactive,
CC1(C)O[C@@H]2C[C@H]3[C@@H]4CCC5=CC(=O)C=C[C@]5(C)[C@@]4(F)[C@@H](O)C[C@]3(C)[C@]2(C(=O)CO)O1,inactive,
CCCCC1(COC(=O)CCC(=O)O)C(=O)N(c2ccccc2)N(c2ccccc2)C1=O,inactive,
c1ccc(CN(Cc2ccccc2)Cc2ccccc2)cc1,,165 µM (active)
CC(C=O)Cc1ccc(C(C)(C)C)cc1 (stereo not given),inactive,
O=C1OC(=O)c2c(Cl)c(Cl)c(Cl)c(Cl)c21,inactive,
Clc1ccc(C(c2ccccc2Cl)C(Cl)Cl)cc1 (stereo not given),,52.7 µM (active)
C=C(C)[C@H]1CC=C(C)C(=O)C1,inactive,
CCCCCc1ccco1,inactive,
N#Cc1cscn1,inactive,
CC(C)=CCCC(C)CCOC=O (stereo not given),inactive,
O=c1[nH]c(=O)c2cn[nH]c2[nH]1,inactive,
Nc1c(S(=O)(=O)O)cc(Br)c2c1C(=O)c1ccccc1C2=O,inactive,
O=C1OC[C@H](Cc2cccc(O)c2)[C@H]1Cc1cccc(O)c1,inactive,
